{
  "source": "a collection of fitness landscapes (doi:10.1038/s41467-024-54723-y)",
  "note": "Whole data set: some 18,000 sequences, median “TetR repression strength (sort-seq, GFP reporter)” near 0.23, cut for the highest 2% near 0.68. The entries come from a sample that favours the highest values as a whole.",
  "data": [
    {"biological_target": "TetR (class B, Tn10) (UniProt P04483)", "sequence (P04483 whole entry)": "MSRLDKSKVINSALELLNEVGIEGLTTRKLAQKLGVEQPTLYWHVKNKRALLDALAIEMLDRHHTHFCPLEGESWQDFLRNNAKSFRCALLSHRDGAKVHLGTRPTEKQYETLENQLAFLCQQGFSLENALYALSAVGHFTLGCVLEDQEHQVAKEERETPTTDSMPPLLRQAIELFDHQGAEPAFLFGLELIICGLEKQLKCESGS", "experiment": "TetR repression strength (sort-seq, GFP reporter) (relative to tetO2 = 1); higher = stronger repression", "settings": "E. coli", "summary_of_the_method": "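Three independent transformations of E. coli SIG10-MAX were made with a low-copy plasmid library randomizing eight operator positions between a constitutive promoter and sfGFP, with constitutive TetR. Following 5 h at 37 °C in LB plus 50 µg/mL chloramphenicol, 10^6 cells went through FACS into 13 fluorescence bins, and each bin was sequenced by Illumina. Repression strength was defined as the top bin index plus one minus the read-weighted mean bin, divided by the unaltered operator's value. Averages included only members reaching ≥30 reads in all replicates with a CV ≤0.5.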", "values": [
      {"sequence": "TCCCGAGCAGTGCTAGAGA", "TetR repression strength": 0.661},
      {"sequence": "TCCCTGTCAGTTGGAGAGA", "TetR repression strength": 0.36},
      {"sequence": "TCCCTGGGAGTTGGGGAGA", "TetR repression strength": 0.211},
      {"sequence": "TCCCGCGAAGTTGGTGAGA", "TetR repression strength": 0.202},
      {"sequence": "TCCCGGCTAGTCACTGAGA", "TetR repression strength": 0.256},
      {"sequence": "TCCCTTCAAGTGCCCGAGA", "TetR repression strength": 0.415},
      {"sequence": "TCCCCAGGAGTGATGGAGA", "TetR repression strength": 0.176},
      {"sequence": "TCCCTATCAGTGCCGGAGA", "TetR repression strength": 1.06},
      {"sequence": "TCCCTATCAGTGGTAGAGA", "TetR repression strength": 1.01},
      {"sequence": "TCCCGTAAAGTTCCGGAGA", "TetR repression strength": 0.38},
      {"sequence": "TCCCAAGGAGTCGGCGAGA", "TetR repression strength": 0.743},
      {"sequence": "TCCCCCGTAGTGGGAGAGA", "TetR repression strength": 0.312},
      {"sequence": "TCCCTATTAGTTTGCGAGA", "TetR repression strength": 0.417},
      {"sequence": "TCCCCGTCAGTAGGCGAGA", "TetR repression strength": 0.243},
      {"sequence": "TCCCTCGAAGTTACCGAGA", "TetR repression strength": 0.221},
      {"sequence": "TCCCATGTAGTCCTGGAGA", "TetR repression strength": 0.341},
      {"sequence": "TCCCCCGGAGTGGGCGAGA", "TetR repression strength": 0.111},
      {"sequence": "TCCCAAAGAGTGGGCGAGA", "TetR repression strength": 0.0498},
      {"sequence": "TCCCGTTAAGTGCCTGAGA", "TetR repression strength": 0.419},
      {"sequence": "TCCCCAAAAGTGGGGGAGA", "TetR repression strength": 0.196},
      {"sequence": "TCCCCTATAGTGCTAGAGA", "TetR repression strength": 0.285},
      {"sequence": "TCCCCATGAGTAGTCGAGA", "TetR repression strength": 1.03},
      {"sequence": "TCCCGGGAAGTTGATGAGA", "TetR repression strength": 0.0797},
      {"sequence": "TCCCGGACAGTGTGAGAGA", "TetR repression strength": 1.2},
      {"sequence": "TCCCTAAGAGTAAAAGAGA", "TetR repression strength": 0.839},
      {"sequence": "TCCCTGTCAGTGATCGAGA", "TetR repression strength": 0.734},
      {"sequence": "TCCCCACAAGTGTCAGAGA", "TetR repression strength": 0.352},
      {"sequence": "TCCCCTAGAGTGGTAGAGA", "TetR repression strength": 0.634},
      {"sequence": "TCCCTTAAAGTATGCGAGA", "TetR repression strength": 0.238},
      {"sequence": "TCCCTCTCAGTTGTTGAGA", "TetR repression strength": 0.357},
      {"sequence": "TCCCCAGAAGTGCGTGAGA", "TetR repression strength": 0.0661},
      {"sequence": "TCCCATAAAGTTCATGAGA", "TetR repression strength": 0.36},
      {"sequence": "TCCCTGGTAGTACGAGAGA", "TetR repression strength": 0.219},
      {"sequence": "TCCCGGTCAGTCACCGAGA", "TetR repression strength": 0.669},
      {"sequence": "TCCCCTGTAGTGTGCGAGA", "TetR repression strength": 0.297},
      {"sequence": "TCCCTATCAGTTCGTGAGA", "TetR repression strength": 0.423},
      {"sequence": "TCCCGTGCAGTTGCAGAGA", "TetR repression strength": 0.376},
      {"sequence": "TCCCTATCAGTCGTAGAGA", "TetR repression strength": 0.557},
      {"sequence": "TCCCTAGAAGTTGCGGAGA", "TetR repression strength": 1.2},
      {"sequence": "TCCCGTCGAGTAAAGGAGA", "TetR repression strength": 0.22},
      {"sequence": "TCCCTTGCAGTGACCGAGA", "TetR repression strength": 0.315},
      {"sequence": "TCCCTTTGAGTATGGGAGA", "TetR repression strength": 0.0551},
      {"sequence": "TCCCTCTGAGTCGAAGAGA", "TetR repression strength": 0.0537},
      {"sequence": "TCCCCAAGAGTTATAGAGA", "TetR repression strength": 0.281},
      {"sequence": "TCCCTATTAGTGGTGGAGA", "TetR repression strength": 0.0415},
      {"sequence": "TCCCTCTGAGTTTGCGAGA", "TetR repression strength": 0.335},
      {"sequence": "TCCCTATCAGTGCTAGAGA", "TetR repression strength": 0.841},
      {"sequence": "TCCCGATAAGTTGCGGAGA", "TetR repression strength": 0.185},
      {"sequence": "TCCCTGAAAGTATACGAGA", "TetR repression strength": 0.205},
      {"sequence": "TCCCCAGTAGTAGTGGAGA", "TetR repression strength": 0.246},
      {"sequence": "TCCCGGGGAGTGCTGGAGA", "TetR repression strength": 0.359},
      {"sequence": "TCCCACTGAGTCAGAGAGA", "TetR repression strength": 0.279},
      {"sequence": "TCCCAATAAGTGTAAGAGA", "TetR repression strength": 0.21},
      {"sequence": "TCCCCGTGAGTCAGAGAGA", "TetR repression strength": 0.963},
      {"sequence": "TCCCTCATAGTATTGGAGA", "TetR repression strength": 0.22},
      {"sequence": "TCCCAACGAGTCAACGAGA", "TetR repression strength": 0.366},
      {"sequence": "TCCCCAGGAGTCCGGGAGA", "TetR repression strength": 0.332},
      {"sequence": "TCCCCATCAGTGATAGAGA", "TetR repression strength": 0.966},
      {"sequence": "TCCCCGTAAGTGAGAGAGA", "TetR repression strength": 0.149},
      {"sequence": "TCCCGGTAAGTGATGGAGA", "TetR repression strength": 0.338},
      {"sequence": "TCCCATCCAGTGCTTGAGA", "TetR repression strength": 0.267},
      {"sequence": "TCCCCACCAGTGTCAGAGA", "TetR repression strength": 0.334},
      {"sequence": "TCCCTTGGAGTCGGGGAGA", "TetR repression strength": 0.319},
      {"sequence": "TCCCTATCAGTGTTCGAGA", "TetR repression strength": 0.777},
      {"sequence": "TCCCGGATAGTGTCGGAGA", "TetR repression strength": 0.141},
      {"sequence": "TCCCTGCGAGTCGGTGAGA", "TetR repression strength": 0.245},
      {"sequence": "TCCCGTCTAGTTAAGGAGA", "TetR repression strength": 0.811},
      {"sequence": "TCCCGAGCAGTGTGAGAGA", "TetR repression strength": 0.175},
      {"sequence": "TCCCGATAAGTAGCTGAGA", "TetR repression strength": 0.921},
      {"sequence": "TCCCAGGGAGTGTTAGAGA", "TetR repression strength": 0.263},
      {"sequence": "TCCCGTCGAGTCCCGGAGA", "TetR repression strength": 0.402},
      {"sequence": "TCCCGGGTAGTTCGAGAGA", "TetR repression strength": 0.289},
      {"sequence": "TCCCCAACAGTTAGGGAGA", "TetR repression strength": 0.218},
      {"sequence": "TCCCGTCTAGTGTTAGAGA", "TetR repression strength": 0.851},
      {"sequence": "TCCCAGGCAGTAAGGGAGA", "TetR repression strength": 0.0777},
      {"sequence": "TCCCGCCTAGTCACTGAGA", "TetR repression strength": 0.682},
      {"sequence": "TCCCTATGAGTTGAAGAGA", "TetR repression strength": 0.326},
      {"sequence": "TCCCGGATAGTGGGTGAGA", "TetR repression strength": 0.0875},
      {"sequence": "TCCCAGGGAGTAGCGGAGA", "TetR repression strength": 0.159},
      {"sequence": "TCCCCTTAAGTACAGGAGA", "TetR repression strength": 0.72},
      {"sequence": "TCCCTGTCAGTGCCGGAGA", "TetR repression strength": 1.03},
      {"sequence": "TCCCCCCCAGTCTAGGAGA", "TetR repression strength": 0.8},
      {"sequence": "TCCCGCTCAGTGACAGAGA", "TetR repression strength": 0.715},
      {"sequence": "TCCCGATCAGTGGCCGAGA", "TetR repression strength": 0.565},
      {"sequence": "TCCCCGAGAGTGTGTGAGA", "TetR repression strength": 0.248},
      {"sequence": "TCCCCTGCAGTGGCTGAGA", "TetR repression strength": 0.205},
      {"sequence": "TCCCGCGAAGTAAGCGAGA", "TetR repression strength": 0.151},
      {"sequence": "TCCCTACCAGTGGAAGAGA", "TetR repression strength": 1.24},
      {"sequence": "TCCCTTTGAGTGGACGAGA", "TetR repression strength": 0.246},
      {"sequence": "TCCCACCCAGTAGTGGAGA", "TetR repression strength": 0.211},
      {"sequence": "TCCCCTGCAGTATTAGAGA", "TetR repression strength": 0.211},
      {"sequence": "TCCCGTTGAGTAGGGGAGA", "TetR repression strength": 0.0793},
      {"sequence": "TCCCCTGAAGTGGCAGAGA", "TetR repression strength": 0.204},
      {"sequence": "TCCCGCCCAGTAGGGGAGA", "TetR repression strength": 0.163},
      {"sequence": "TCCCGTGCAGTGCTTGAGA", "TetR repression strength": 0.207},
      {"sequence": "TCCCCGGCAGTCTGGGAGA", "TetR repression strength": 0.271},
      {"sequence": "TCCCTGATAGTTTTCGAGA", "TetR repression strength": 0.301},
      {"sequence": "TCCCGGTAAGTGGGTGAGA", "TetR repression strength": 0.141},
      {"sequence": "TCCCCAGTAGTTTGCGAGA", "TetR repression strength": 0.202},
      {"sequence": "TCCCGGTCAGTGCTAGAGA", "TetR repression strength": 0.638},
      {"sequence": "TCCCACGGAGTCACCGAGA", "TetR repression strength": 0.205},
      {"sequence": "TCCCGTGTAGTTGTTGAGA", "TetR repression strength": 0.0138},
      {"sequence": "TCCCAGACAGTGCGAGAGA", "TetR repression strength": 0.219},
      {"sequence": "TCCCAGCTAGTGATTGAGA", "TetR repression strength": 0.306},
      {"sequence": "TCCCGAGGAGTGTTCGAGA", "TetR repression strength": 0.224}
    ]}
  ]
}
